High-throughput results (PubChem BioAssay)
This is a sample that favours compounds with a hit; in the whole collection about 13% have one here.
AID923: qHTS Assay for Allosteric/Competitive Inhibitors of Caspase-1: Spectroscopic Profiling in AFC Spectral Region; compound fluorescence, AFC spectral region (405/520 nm); Potency, µM (top dose mostly 57.5 µM), inactives show at the top dose fluorescence increase, most hits filed as activators; hit rate 1.1% among 75,000; note: potency is the fitted concentration of half-maximal effect; 0% is about no effect
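Compound autofluorescence profiled at 405 nm ex/520 nm em during kinetic caspase 1 run (50 nM enzyme, 5 uM Ac-WEHD-AFC, HEPES pH 7.5, 10 mM DTT). Titration up to 57 uM; baseline from regression intercept, normalized to AFC standard curve.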
GBA mod: modulators of human glucocerebrosidase. hit rate 1.1% among 48,000. purified enzyme, resorufin glucoside fluorescence (screen aimed at inhibitors), 20 min. Potency, µM. AID 360. P04062; in the data active = potency below about 15 µM; inconclusive = mostly about 16 µM to 33 µM;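 note: potency is the fitted concentration of half-maximal effect; the screen sought inhibitors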
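Wild-type enzyme at 0.2 nM final in 50mM citric acid/KH2PO4, 10mM sodium taurocholate, 0.01% tween-20, pH 5.9, with resorufin beta-D-glucopyranoside at 30 uM final. Compounds titrated, 20 min at RT, red fluorescence read; AC50 from titration.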
4-MU autofl: 4-MU region autofluorescence; compound autofluorescence, 340/450 nm, 4-MU equivalents; hits give high values; max dye-equivalent concentration, M; hit rate 11% among 59,000; AID 589; in the data active = max dye-equivalent concentration above about 10 nM; inconclusive = mostly about 1.1 nM to 9.6 nM
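Compounds in 100 mM Tris, pH 8.0, incubated 15 min at room temperature, then fluorescence read at 340 nm excitation/450 nm emission. Signal converted to 4-MU dye-equivalent concentration using an on-plate six-point 4-MU standard curve.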
HADH2 inh: inhibitors of human HADH2 dehydrogenase; recombinant HADH2, NADH fluorescence, beta-hydroxybutyryl-CoA; Potency, µM (doses to about 57.1 µM), inactives show at the highest dose activity change, negative = inhibition, usual class: inhibitors; hit rate 3.4% among 73,000; note: potency is the fitted concentration of half-maximal effect; % is set by controls: 0 for no effect and ±100 for the full control effect; nearly all actives have a fitted effect of over 60% in size
Target sequence (Q99714 whole entry, looked up, one chain of several): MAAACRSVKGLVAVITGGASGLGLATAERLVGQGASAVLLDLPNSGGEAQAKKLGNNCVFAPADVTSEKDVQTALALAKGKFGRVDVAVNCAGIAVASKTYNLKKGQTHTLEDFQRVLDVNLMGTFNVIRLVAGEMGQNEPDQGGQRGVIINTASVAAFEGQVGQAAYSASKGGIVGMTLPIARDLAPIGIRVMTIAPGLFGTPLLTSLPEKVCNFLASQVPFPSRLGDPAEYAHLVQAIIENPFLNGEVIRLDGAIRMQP
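E. coli-expressed His-tagged HADH2 tested at 20 nM in alkaline Tris buffer (pH 9.0); oxidation of 90 uM beta-hydroxybutyryl-CoA with 1 mM NAD+ tracked fluorimetrically for 4 min.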
HSD17B inhib: blocks hydroxysteroid 17-beta dehydrogenase activity. Q99714. recombinant HSD17B10, NADH fluorescence kinetic. Potency, µM (series often up to 57.1 µM), inactives show at the top dose activity change, negative = inhibition, hits mostly inhibitors. hit rate 7.6% among 75,000. AID 893;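 note: the protocol describes HADH2 (HSD17B10) and not the HSD17B4 of the title; potency is the fitted concentration of half-maximal effect; % is set by controls: 0 for no effect and ±100 for the full control effect; nearly all actives have a fitted effect of over 70% in size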
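Activity followed as NADH fluorescence increase (ex 360, em 450 nm) every 30 seconds for 4 min, using final 90 uM beta-hydroxybutyryl CoA and 1 mM NAD+. Recombinant His-tagged enzyme, 20 nM, pH 9.0 Tris buffer, 15 min compound preincubation.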
A350 autofl: A350 region autofluorescence; Compound autofluorescence, 340/450 nm, Alexa 350 dye-equivalents; hits give high values; max dye-equivalent concentration, M; hit rate 11% among 59,000; AID 590; in the data active = max dye-equivalent concentration above about 10 nM; inconclusive = mostly about 1.1 nM to 9.6 nM
Numbers without * were called inactive; i = inactive; ? = inconclusive; . = no result given; ! = repeats disagree; [ ] = dose if it differs, or a comment. Unless noted, calls come from the whole dose curve; as a rule, active = well fitted curve in the direction sought with a large enough effect; inconclusive = small, poorly fitted or top-dose-only effect, or another doubt; inactive = no such curve, though single readings can be large; an effect the other way counts as inactive or inconclusive.

SMILES	AID923	GBA mod	4-MU autofl	HADH2 inh	HSD17B inhib	A350 autofl
Cc1cc(C(=O)COc2nncc3ccccc23)c(C)n1C	1%	>77	i	-3%	-2%	i
N#CC12C(N)=NC3(OCCO3)C1(C#N)C1=C(CCC1)NC2c1ccccc1 (stereo not given)	?	>77	7.4e-08M*	-11%	20µM*	1e-07M*
Cc1ccc(S(=O)(=O)c2nc(S(C)(=O)=O)sc2N(C)C)cc1	1%	.	.	-18%[11.4 µM]	-4%	.
CN1CCN(C(=O)c2sc(=S)n(-c3ccccc3)c2N)CC1	1%	>77	i	0.2µM*	?	i
Cc1cnc(-c2nnc(N(C)C(=O)C3CCOC3)s2)cn1 (stereo not given)	-2%	>77	?	25µM*	25µM*	?
COc1cc(CC(NC(C)=O)C(=O)NC2CCN(c3nc(C)cc(C)c3C#N)CC2)cc(OC)c1 (stereo not given)	-2%	>77	?	2%	?	1.2e-08M*
Cc1ccc(Nc2nc(C(=O)N3CCC(C(=O)NCCN4CCOCC4)CC3)cs2)cc1	-1%	.	i	2%	-22%	i
O=C(O)c1ccc(S(=O)(=O)Nc2ccc(F)c(Cl)c2)cc1	-1%	>77	2.9e-08M*	10%	2%	3.7e-08M*
CCC(=O)O[C@@]1(C(=O)CCl)[C@@H](C)C[C@@H]2[C@H]3CCC4=CC(=O)C=C[C@@]4(C)[C@]3(F)[C@@H](O)C[C@@]21C	0%[25.7 µM]	.	i	-2%[25.6 µM]	-2%[25.6 µM]	i
c1csc(CNc2nc(-c3ccoc3)nc3ccccc23)c1	2%	.	i	16µM*	-16%	i
O=C(NCN1C(=O)C2C3C=CC(C3)C2C1=O)Nc1nncs1 (stereo not given)	-1%	>77	i	2%	6%	i
COc1ccccc1N1CCN(c2nc(N)c(C#N)c(CC#N)c2C#N)CC1	6%	>77	i	-16%	-5%	i
CCOC(=O)C1=C(NC#N)OC(C)=C(C)C1c1ccc(O)cc1 (stereo not given)	1%	>77	2.7e-08M*	-18%	-32%	3.4e-08M*
COc1ccc(-n2c(=O)c(-c3cccc(Cl)c3)nc3cncnc32)cc1	3%	.	i	-2%	-1%	i
COc1ccc(-c2nnc(SCc3cc(C)cc(C)c3)o2)cc1	0%	>77	i	?	5%	i
CCC(=C(CC)c1ccc(O)cc1)c1ccc(O)cc1	1%[25.7 µM]	.	2e-08M*	-12%[25.6 µM]	-6%[25.6 µM]	1.8e-08M*
COc1ccc(S(=O)(=O)N(C)CC(=O)Nc2ccc3c(c2)OCO3)cc1OC	-2%	>77	4.5e-08M*	-15%	?	4.8e-08M*
CCN(C(=O)CCc1nc(-c2ccccc2F)no1)c1cc(OC)ccc1OC	-1%	15*	i	-2%	-4%	i
N#Cc1c2n(cnc1=O)CCCCC2	2%	.	.	?	5%	.
COc1ccc(S(=O)(=O)N2CCN(C(=O)COc3ccc4c(C)cc(=O)oc4c3)CC2)cc1	2%	>77	7.3e-08M*	?	32µM*	8.9e-08M*
O=C1CC(Nc2ccc(N3CCOCC3)cc2)C(=O)N1Cc1ccccc1 (stereo not given)	-2%	>77	i	-3%	-3%	i
CC(=O)Nc1cccc(Oc2cc(C#N)c(C#N)cc2N2CCCCCC2)c1	6%	i	2.1e-08M*	?	?	1.6e-08M*
CCOC(=O)CCCCC(=O)c1[nH]c(=O)[nH]c1CSc1nc(C)cc(=O)[nH]1	5%	>77	i	-22%	-3%	i
COc1ccc(-c2ccc(-c3noc(-c4ccccc4F)n3)c(OC)n2)cc1	2%	>77	3.6e-08M*	13µM*	2µM*	3e-08M*
C=C(C)C1COc2cc3oc(=O)ccc3cc2O1 (stereo not given)	-2%	.	.	.	25µM*	.
CN1CCN(S(=O)(=O)c2ccc(N)cc2)CC1	-3%	.	.	5%	7%	.
CC1=CC(C)(C)Nc2ccc(CSc3ccccc3)cc21	-1%[11.5 µM]	.	?	-6%[11.4 µM]	?	?
COc1ccc(C)cc1NC(=O)c1cnc2sccn2c1=O	7%	.	.	-20%	25µM*	.
Cc1csc2nc(=O)c3ccccc3n12	1%	>77	i	25µM*	25µM*	i
